Screens as filed in PubChem.
Shiga toxin inh – blocks Shiga toxin action in Vero cells; AID 2315; inhibition, % at 38.7 µM; 290,000 tested, 9.2% active; Vero cells, Shiga toxin protein synthesis inhibition reporter; in the data active = inhibition mostly above about 28%, no sharp cut-off; inactive = mostly below about 43%; also: 0% is about no effect
Cycloheximide cs – counter-screen hit for Shiga toxin inhibitors, cycloheximide; cell reporter, cycloheximide protein synthesis inhibition counterscreen; max response, %; 300,000 tested, 12% active; AID 2314; in the data active = max response mostly above about 13%, no sharp cut-off; inactive = mostly below about 14%; also: read at 38.3 µM for the half of the compounds with a filed dose; 0% is about no effect
Pf growth 48h – inhibits P. falciparum growth in the first generation, 48 h; P. falciparum luciferase growth in erythrocytes, 48 h; Potency, µM (doses to about 28.7 µM), inactives show at the top dose activity change, negative = inhibition, hits mostly inhibitors; 310,000 tested, 5.9% active; AID 504832; also: potency is read from the fitted curve at half-maximal effect; % is scaled to controls: 0 for no effect and ±100 for the full control effect
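Firefly luciferase activity from engineered P. falciparum reports growth; inhibitors lower the luminescent signal. Cultures contained 2% hematocrit erythrocytes at 0.1% final parasitemia.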
HCMV inh – blocks human cytomegalovirus replication. HFF cells, HCMV-luciferase reporter, 72 h; hits give low values. 410,000 tested, 4.5% active. activity change, negative = inhibition, % at 57.5 µM; in the data active = activity change below about -60%; inconclusive = no clear call, values can overlap the other calls; inactive = above about -39%; also: % is scaled to controls: 0 for no effect and ±100 for the full control effect
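Human foreskin fibroblasts infected with luciferase-reporter HCMV at MOI 1 PFU/cell, compounds at two doses. Luciferase measured 72 h post infection; normalized to buffer-only basal and Salinomycin (10uM) controls.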
Pf growth 96h – inhibits malaria parasite growth, 96 h; Potency, µM (titrated, usually from 28.7 µM), for the others: top-dose activity change, negative = inhibition, hits mostly inhibitors; P. falciparum luciferase reporter growth, 96 h; AID 504834; 320,000 tested, 6.9% active; also: potency is read from the fitted curve at half-maximal effect; % is scaled to controls: 0 for no effect and ±100 for the full control effect
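96 h incubation, 37 C, 5% CO2, of luciferase-reporter P. falciparum-infected RBCs (2% hematocrit, 0.05% parasitemia final) with test compounds; endpoint luminescence.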
HCV inhibitor – blocks hepatitis C virus | Huh7.5.1 HCVcc-Cre infection, luciferase reporter, 44 h | 340,000 tested, 3.4% active | AID 651820 | Potency, µM (series often up to 41.8 µM), without a hit: at the top dose activity change, negative = inhibition, most hits filed as inhibitors; also: potency is read from the fitted curve at half-maximal effect; % is scaled to controls: 0 for no effect and ±100 for the full control effect
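Compounds are dispensed onto cells plated 4 h earlier at 1,000 per well, with HCVcc-Cre virus (about 0.5 moi) added next. Following 44 h of culture, luminescent signal is measured for 15 sec after 15 min with substrate at room temperature.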
The depositor's hits bear a star; ? = inconclusive; . = not tested or not shown. In the library only some 21% were active in any assay of this set; here they are far more common. Unless noted, calls follow the shape of the dose curve; as a rule, active = well fitted inhibition curve with a large enough effect; inconclusive = small, poorly fitted or top-dose-only effect, or another doubt; inactive = no such curve, though single readings can be large or run the other way.

SMILES | Shiga toxin inh | Cycloheximide cs | Pf growth 48h | HCMV inh | Pf growth 96h | HCV inhibitor
COC(=O)c1ccccc1NC(=O)CN1CCC(NC(=O)c2ccccc2C)CC1 | 41 | 13 | ? | -28 | -16% | -25%
O=C(NCc1ccccn1)c1ccc2ccccc2n1 | 3 | -2 | 11% | 7 | ? | 14%
CCC1CCCCN1CCCNC(=O)Cn1c2ccccc2c2nc(=O)cc(C)n21 (centres undefined) | 13 | -2 | 12% | 43 | 15% | 10%
CCN1CCN(C(=S)Nc2cccc([N+](=O)[O-])c2)CC1 | -16 | 3 | -15% | -2 | 109% | -22%
N#Cc1ccccc1OCc1nnc(-c2ccccc2Br)o1 | 103* | 48* | 39% | 73 | 3% | -30%
C/C(=N/NC(=O)c1cc(-c2ccccc2)nc2c(Cl)cccc12)c1cccnc1 | -12 | -3 | ? | ? | 10µM* | ?
O=C(NCCOc1ccccc1)C(=O)c1c[nH]c2ccccc12 | 44 | 20* | 40% | -13 | 31% | -12%
CCOC(=O)C1(Cc2ccccc2)CCN(Cc2cn[nH]c2-c2ccccc2)CC1 | -8 | 5 | ? | -78* | 10% | ?
CC(=O)c1cn(CC(=O)NCCc2c[nH]c3ccccc23)c2ccccc12 | 13 | 0 | 11% | -38 | -26% | 10µM*
COc1ccc(NC(=O)Nc2ccc3c(c2)CCC3)c(OC)c1 | 30 | 9 | 30% | -38 | 6% | ?
COc1ccc(N2CCN(c3oc(/C=C/c4ccccc4OC)nc3C#N)CC2)cc1 | . | . | . | -26 | . | .
Cn1nc([N+](=O)[O-])c(C(C#N)c2ccccn2)c(Cl)c1=O (centres undefined) | 13 | 2 | ? | -97* | -33% | ?
CCOC(=O)C1=C(C)N(C[C@@H]2CC[C@@H](Cc3ccc(-c4ccccc4)cc3)O2)C(=O)NC1c1cccc([N+](=O)[O-])c1 (some centres undefined) | . | . | . | -27 | . | ?
COC(=O)C1CCN(CC(=O)Nc2ccc(C(=O)Nc3ccccc3OC)cc2)CC1 | . | . | ? | 0 | ? | ?
Cc1cc(C(=O)Nc2ccc3c(c2)OCCO3)ccc1[N+](=O)[O-] | . | 27* | 260% | 115 | 39% | 8%
Cn1c(C(=O)O)c(C=O)c2ccccc21 | -17 | -5 | 5% | -16 | 10µM* | -4%
CCOCCCNc1ncnc2c1[nH]c1ccccc12 | -2 | 13* | 10µM* | -62* | ? | ?
COc1ccc(C(NC(=O)c2ccccc2F)NC(=O)c2ccccc2F)cc1 | -5 | -2 | 10% | -13 | 30% | ?
Cc1ccc(CCNc2ncnc(Cl)c2N)cc1 | . | . | . | -84* | . | 1µM*
Cc1ccc(S(=O)(=O)C2(C(=O)Nc3nccs3)CC2)cc1 | -3 | 0 | -9% | -79* | -26% | -5%
Cc1ccc(S(=O)(=O)n2nc(-c3ccc(Cl)cc3)nc2NCc2ccc(F)cc2)cc1 | . | . | . | -4 | . | .
CCOC(=O)c1c(C)n(-c2ccc(C)cc2)c2ccc(OCC(O)CNCC3CCCO3)cc12 (centres undefined) | -11 | -8 | ? | . | 3.3µM* | ?
CCn1c2ccccc2c2cc(/C=N/NC(=O)c3cccc(C)c3)ccc21 | 39 | 12 | ? | 20 | 28% | ?
COc1ccc(OC)c(NC(=O)Nc2cnccn2)c1 | 46 | 16* | 56% | -2 | ? | -6%
CCOC(=O)c1c(CC(C)C)csc1NC(=O)COC(=O)c1cc(OC)c(OC)cc1[N+](=O)[O-] | -7 | -1 | 7% | -71* | 308% | -7%
SMILES | Shiga toxin inh | Cycloheximide cs | Pf growth 48h | HCMV inh | Pf growth 96h | HCV inhibitor
CC[C@]12c3[nH]c4ccc(Cl)cc4c3CCN1C(=O)[C@@H](CC(=O)NCc1ccco1)C[C@@H]2C(=O)N1CCN(C(=O)C2CC2)CC1 | . | . | . | 2 | . | 3%
O=C(COC(=O)/C=C/c1ccc([N+](=O)[O-])cc1)NC1CCCCC1 | . | . | 16% | 0 | ? | 7%
O=C1NC2(CCCc3ccccc32)C(=O)N1Cc1nnc(-c2ccccc2Br)o1 (centres undefined) | -15 | 2 | ? | 14 | ? | ?
COCCN1CCN(C(=O)c2ccc3oc(CCCc4ccccc4)nc3c2)CC1 | 112* | 23* | 48% | -1 | -13% | 1%
COc1ccc(S(=O)(=O)N2CCN(C(=O)c3ccc(COc4ccccc4)o3)CC2)cc1 | . | . | . | -5 | . | .
c1ccc(-c2cc3nccc(-c4ccccn4)n3n2)cc1 | 94* | 45* | 247% | 109 | 335% | ?
CN(Cc1ccccc1)c1nc(CN2CCOCC2)nc2scc(-c3ccccc3)c12 | -14 | -2 | ? | -33 | ? | 11%
CCOC(=O)NNC(=O)C12CC3CC(CC(C3)C1)C2 | -5 | -2 | ? | ? | 18% | -7%
CCOC(=O)C(C)N1C(=O)S/C(=C/c2cc(C)n(-c3ccncc3)c2C)C1=O (centres undefined) | 21 | 18* | ? | -12 | 13µM* | 10µM*
Cc1cc(C)cc(NC(=O)CSc2nc(-c3ccccc3)c3cc(F)ccc3n2)c1 | . | . | . | -11 | . | .
CCN(C(=O)c1nn(-c2ccc(OC)c(Cl)c2)c(=O)c2c1c1ccccc1n2C)c1cc(OC)ccc1OC | . | . | . | 9 | . | .
CCOC(=O)c1cc(-c2ccc(F)cc2)n(CCC(=O)NC2CCC(C)CC2)c1C (centres undefined) | . | . | . | 0 | . | .
Cc1cccc(C(=O)NCC(=O)OCCOc2ccccc2Cl)c1 | . | . | -11% | -30 | 7% | 6%
CCOc1ccc(N(C)S(=O)(=O)c2ccc(C)c(C(=O)OCC(=O)c3c[nH]c4ccccc34)c2)cc1 | 3 | 0 | 13µM* | ? | ? | 0%
Fc1ccc(N2CCN(c3nc(CN4CCOCC4)nc4scc(-c5ccccc5)c34)CC2)cc1 | -7 | 5 | 12µM* | -24 | 7.4µM* | ?
O=C(Nc1nc2ccccc2[nH]1)c1ccc(Cl)c(S(=O)(=O)N2CCCC2)c1 | 71 | 33* | . | . | -104% | 22µM*
COC(=O)c1ccc(NC(=S)NC(=O)C2CCC2)cc1 | 64* | 26* | 28% | 5 | 51% | -5%
Cc1ccc(S(=O)(=O)c2nnn3c2nc(NCCc2ccccc2)c2sccc23)cc1 | . | . | . | -65* | . | .
